Source: PubChem BioAssay (National Center for Advancing Translational Sciences (NCATS))
Shown are actives, neighbours in structure and some others; about 7.3% of the full set was active somewhere.
SMN2 splice up – enhancers of SMN2 splice variant expression | HEK293 SMN2-luciferase splicing reporter, luminescence, 30-36 h | Potency, µM (doses to about 46.1 µM), inactives show top-dose activity change, positive = activation, actives largely listed as activators | 210,000 tested, 2.8% active; further: % of control where 0% means no effect; nearly all actives have a fitted effect of over 55% in size
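qHTS luciferase splicing reporter: luminescence rises when SMN2 exon 7 is included in transfected HEK293 cells. Compound exposure lasted 30-36 h at 37C, with 4.5 mM final sodium butyrate as control, followed by a ONE-Glo read.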
NPC1 promoter act – activates the NPC1 promoter; Huh7 NPC1 promoter luciferase reporter, 24 h; Potency, µM (top dose mostly 9.22 µM), for the others: top-dose activation, most hits filed as activators; 320,000 tested, 2.4% active; AID 485313; further: % of control where 0% means no effect; nearly all actives have a fitted effect of over 60% in size
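Readout is luciferase luminescence, reflecting NPC1 promoter activation in stably transfected Huh7 cells after 24 h compound exposure at 37 °C in reduced-serum medium with 10% FBS.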
FLuc modulator – counter-screen for miR-21 project: firefly luciferase inhibitors or activators | AID 588342 | Potency, µM (series often up to 57.5 µM), for inactives: at the highest dose activity change, negative = inhibition, actives largely listed as inhibitors | purified FLuc, Km substrates, luminescence inhibition | P08659 | 360,000 tested, 6.9% active;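 further: plate controls were vehicle for no effect and reference inhibitor for full effect; nearly all actives have a fitted effect of over 55% in size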
Target sequence (P08659 whole entry, looked up): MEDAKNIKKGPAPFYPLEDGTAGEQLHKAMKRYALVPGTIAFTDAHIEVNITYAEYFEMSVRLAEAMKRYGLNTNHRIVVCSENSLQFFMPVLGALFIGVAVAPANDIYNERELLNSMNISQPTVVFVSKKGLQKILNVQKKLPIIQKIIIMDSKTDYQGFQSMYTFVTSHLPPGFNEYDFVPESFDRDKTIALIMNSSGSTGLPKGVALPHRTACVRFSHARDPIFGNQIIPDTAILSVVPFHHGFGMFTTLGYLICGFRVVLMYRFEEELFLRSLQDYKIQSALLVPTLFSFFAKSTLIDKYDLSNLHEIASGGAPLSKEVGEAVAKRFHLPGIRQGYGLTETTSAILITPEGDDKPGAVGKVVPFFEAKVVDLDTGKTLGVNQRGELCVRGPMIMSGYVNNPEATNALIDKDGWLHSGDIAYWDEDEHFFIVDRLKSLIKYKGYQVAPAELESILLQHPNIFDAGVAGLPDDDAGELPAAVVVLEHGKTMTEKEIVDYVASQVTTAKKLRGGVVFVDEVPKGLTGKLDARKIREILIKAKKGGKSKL
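Purified P. pyralis luciferase, 10 nM final, with Km-level 10 uM D-luciferin and 10 uM ATP in 50 mM Tris acetate pH 7.5, 10 mM Mg acetate, 0.01% Tween-20, 0.05% BSA; 6-point qHTS titration about 60 µM downward; luminescence read.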
Luc counter – blocks Kinase-Glo luciferase, a counter-screen artifact | Q27757 | Kinase-Glo luciferase, ATP luminescence, 8 min | Potency, µM (titrated, usually from 38.3 µM), without a hit: top-dose activity change, negative = inhibition, actives largely listed as inhibitors | 200,000 tested, 0.28% active | AID 1379; further: on the % scale 0 is the no-effect control and ±100 the full control effect; nearly all actives have a fitted effect of over 60% in size
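Substrate mix (final 50 mM imidazole pH 7.2, 50 mM KCl, 7 mM MgCl2, 10 uM ATP, 0.01% Tween 20, 0.05% BSA) plus pin-tool compound, then Kinase-Glo detection mix; 8 min ambient, luminescence read.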
Rab9 promoter act – activators of Rab9 promoter; Huh7 Rab9 promoter-luciferase reporter, luminescence, 24 h; Potency, µM (series often up to 9.22 µM), for the others: at the top dose activation, negative = inhibition, most hits filed as activators; 320,000 tested, 2.8% active; further: % of control where 0% means no effect; nearly all actives have a fitted effect of over 60% in size
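Luminescence from Amplite-detected luciferase (10 minutes, ambient) reports Rab9 promoter activation. Before that, stable Rab9-luciferase Huh7 cells (1500/well, reduced-serum OP-MEM I plus 10% FBS) were exposed to compound for 24 hours at 37C.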
* = called active by the depositor; ? = inconclusive; . = no result given; [ ] = remark or other dose. The call rests on the fitted dose curve; in most records, active means well fitted curve in the direction sought with a large enough effect; inconclusive means small, poorly fitted or top-dose-only effect, or another doubt; inactive means no such curve, though single readings can be large; an effect the other way counts as inactive or inconclusive. Potency means the concentration at half of the fitted maximal effect.

SMILES | SMN2 splice up | NPC1 promoter act | FLuc modulator | Luc counter | Rab9 promoter act
Cc1nc(C)c(-c2csc(Nc3cccc(O)c3)n2)s1 | . | ? | 11µM* | -1% | ?
COc1ccc(-c2nc3ccccc3o2)cc1NC(=O)COc1ccc(C(C)(C)C)cc1 | 5µM* | . | -1% | . | .
COc1ccc(-c2nc3c(c4c2C[C@H](c2ccccc2)OC4)CN(S(=O)(=O)c2ccc(Cl)c4nonc24)CC3)c(C)c1 | 13%[9.22 µM] | . | . | -7%[7.66 µM] | .
CCCCC(=O)Nc1ccc(C(=O)OC2CCCCC2)cc1 | 18% | -3% | ? | -2% | 4%
C=C(CO)C1Cc2c(ccc3c(=O)c4c(oc23)COc2cc(OC)c(OC)cc2-4)O1 (stereo not drawn) | . | . | . | 0% | .
N/C(=N\OC(=O)CC1CCCCC1)c1cccnc1 | -5% | -3% | 13µM* | 4% | -2%
O=C(NC1=NCCS1)c1ccccc1Cl | . | 2% | -19% | . | 4%
O=C(Cn1nc(C(=O)O)c2ccccc2c1=O)c1c[nH]c2ccccc12 | . | -7% | 15µM* | . | -1%
O=C(CCSc1nnc(-c2ccccc2)o1)N1CCOCC1 | ? | 10% | ? | 2% | 3%
Nc1nc(-c2cc3ccccc3o2)cs1 | . | 2.2µM* | 4.3µM* | . | 2µM*
NC(=S)SCCC(=O)O | -15%[9.22 µM] | . | . | -2%[7.66 µM] | .
CCc1ccc(NC(=O)Nc2ccon2)cc1 | . | 2.2µM* | 7.6µM* | . | 2.5µM*
COc1ccc(NC(=O)C(=O)c2cn(CC(=O)N3CCCC3)c3ccccc23)cc1 | . | -16% | 12µM* | . | -21%
Cc1cc(C)c2c(-n3cccc3)c(C(=O)NCCCN3CCCCC3C)sc2n1 (stereo not drawn) | . | . | 0% | . | .
COc1ccc(-c2csc(NC(=O)C3=NN(c4ccccc4)C(=O)CC3)n2)cc1 | -95% | -1% | 7.6µM* | -5% | -3%
CCc1noc(C)c1C(=O)Nc1nc2c(C)cc(C)cc2s1 | . | -12% | 11µM* | . | -4%
C/C(=N\NC(=O)c1c(Cl)c(C)nn1C)c1cccc(NC(=O)COc2ccc(Cl)cc2)c1 | 13% | ? | 8.5µM* | 0% | 26%
COc1cccc(C=Nc2ccc3c(c2)OCCO3)c1O | 19% | 7% | 19µM* | 7.9µM* | -1%
CCOC(=O)c1oc2ccccc2c1N | 8% | -22% | -8% | 3% | 5%
COc1ccc(OCc2nc(-c3ccc(OC)c(OC)c3)no2)cc1 | -14% | . | -16% | . | .
CCOC(=O)C1CCN(S(=O)(=O)c2ccc(-c3nc4ccccc4s3)s2)CC1 | -28% | 30% | 21µM* | 5% | 17%
O=C(Nc1nc(-c2ccc3c(c2)OCCO3)cs1)c1ccc(S(=O)(=O)N2CCCCC2)cc1 | -76% | -14% | 0% | 14% | -10%
Cc1nc(C)c(C(=O)N2CCCC(C(=O)c3ccc4ccccc4c3)C2)s1 (stereo not drawn) | . | 7% | -2% | . | 0%
CCN1CCC(N(Cc2cccc(OC)c2)C(=O)Nc2cccc(C(F)(F)F)c2)CC1 | . | . | -1% | . | .
CC(C)c1ccc(CNc2nc(-c3ccco3)nn2S(=O)(=O)c2ccc(F)cc2)cc1 | . | . | 2% | . | .
SMILES | SMN2 splice up | NPC1 promoter act | FLuc modulator | Luc counter | Rab9 promoter act
Cc1ccc(Cl)cc1N1CCN(C(=O)c2cn(C)c3ccc(S(=O)(=O)N4CCCCC4)cc3c2=O)CC1 | -1% | . | -8% | . | .
Cc1cc2[nH]c(=O)c(=O)[nH]c2cc1S(=O)(=O)Nc1ccccc1F | . | -4% | -4% | . | 7%
O=C(NCCc1ccc(Cl)cc1)c1cnc2sc(N3CCCCC3)nn2c1=O | . | . | 4% | . | .
CCn1c(C)nc2cc(C(=O)N/N=C/c3cccc(O)c3O)ccc21 | . | -19% | 8.5µM* | . | -13%
COc1ccc(N=Cc2nc(-c3ccccc3)oc2OC(=O)c2ccccc2)cc1 | 119% | 27% | 11µM* | -7% | ?
Cc1cccc2sc(NC(=O)C3CCCO3)nc12 (stereo not drawn) | 20µM* | ? | ? | -6% | ?
CC(=O)Nc1ccc2nc(C)n(Cc3ccc(Cl)cc3)c(=O)c2c1 | 13µM* | ? | -29% | 0% | 25%
CCOc1ccccc1CNC(=O)C1CCN(S(=O)(=O)c2ccc3c(ccn3C)c2)CC1 | . | . | -9% | . | .
CC(=O)Nc1ccc2nc3ccccc3nc2c1 | . | 2.8µM* | 19µM* | . | 4µM*
CCOC(=O)CC(=O)CSc1nc2c(cc1C#N)CCCCC2 | ? | 21% | 9.5µM* | -2% | ?
CCCN1CCN(c2ncnc3sc(C(=O)Nc4c(C)cc(C)cc4C)c(C)c23)CC1 | . | . | 2% | . | .
COC(=O)c1sc(NC(=O)COc2ccccc2C)nc1C | 5% | 11% | ? | -3% | ?
O=C(COC(=O)CNC(=O)C1CCCCC1)Nc1ccc2c(c1)OCCO2 | -3% | 0% | 19µM* | -1% | 2%
CCc1ccc(-n2c(=O)c3c4c(sc3n(Cc3ccccc3C#N)c2=O)CCC4)cc1 | -3% | . | -2% | . | .
COc1ccc(/C=C/C(=O)c2ccc(Cl)s2)cc1O | -12% | -5% | 1.1µM* | -6% | 6%
CCOc1ccc(-c2ncnn2-c2sc3c(c2C#N)CCCCC3)cc1 | -16% | . | ? | . | .
COC(=O)CSc1nnc(-c2ccc(OC)c(OC)c2)o1 | 1% | -5% | -23% | 0% | -2%
COc1cccc(C(=O)Nc2nc(C)cs2)c1 | 11µM* | 3.2µM* | 6.7µM* | -15% | 2.5µM*
Cc1ccc(N/N=C/c2cccnc2)cc1 | ? | ? | 17µM* | -3% | ?
CCN(CC)c1ccc(CNCCCSc2nnnn2C)cc1 | . | . | -1% | . | .
COc1cccc(/C=N/NC(=O)c2ccccc2NC(=O)c2ccco2)c1OC | . | 0% | 11µM* | . | -3%
